Assay [1] is described as follows: NCI Yeast Anticancer Drug Screen. Data for the rad50 strain (AID 155).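 Also: 0% = growth of vehicle-only cultures of the same strain.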 Particulars: S. cerevisiae rad50 strain growth inhibition; at 50.0 µM; hits give high values. A digest of the protocol:
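A DNA repair-deficient yeast mutant serves as the test organism; compound-induced growth inhibition is calculated against vehicle-treated cells.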

Assay [2] in a line: NCI Yeast Anticancer Drug Screen. Data for the mec2-1 strain (AID 157). Conditions: S. cerevisiae mec2-1 strain, at 50.0 µM, hits give high values. A digest of the protocol:
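Readout is yeast growth inhibition, normalised to vehicle-treated controls, in the mec2-1 strain exposed to compound.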

Assay [3] can be described thus: NCI Yeast Anticancer Drug Screen. Data for the sgs1 mgt1 strain (AID 161).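 Also: 0% = growth of cultures given vehicle only.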 Particulars: S. cerevisiae sgs1 mgt1 strain, at 50.0 µM, hits give high values. A digest of the protocol: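 Percent growth inhibition was derived by comparing compound-exposed mutant yeast with vehicle-exposed cultures. The strain carries alterations in DNA damage repair.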
Assay [4] is described as follows: NCI Yeast Anticancer Drug Screen. Data for the cln2 rad14 strain (AID 165).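 Also: 0% = growth equal to vehicle treated cultures.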 Particulars: S. cerevisiae cln2 rad14 strain, at 50.0 µM, hits give high values. The method, boiled down:
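Relative to vehicle controls, growth inhibition of compound-treated cln2 rad14 yeast was recorded.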

The nature of assay [5]: NCI Yeast Anticancer Drug Screen. Data for the bub3 strain (AID 167). Particulars: S. cerevisiae bub3 mutant strain, at 50.0 µM, hits give high values. A digest of the protocol:
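Inhibition values come from growth of compound-treated mutant yeast normalised to vehicle-treated controls.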

A short description of assay [6]: NCI Yeast Anticancer Drug Screen. Data for the mlh1 rad18 strain (AID 175). Conditions: S. cerevisiae mlh1 rad18 strain growth inhibition; at 50.0 µM; hits give high values. The method, boiled down: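 Test agents were incubated with a yeast strain of defined genotype (DNA damage repair defect). Inhibition of growth was derived by comparison with vehicle-exposed cultures.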

The panel holds about 79,000 compounds, 15% with a hit somewhere; the sample as a whole holds those more often. A number with no mark means an inactive call. Activity calls are given as the source filed them. Rule as the data show it: active = growth inhibition above about 70%; inactive = the rest.

For the compound `CCCCC(c1nc2c(c3c1CCCC3)CCCC2)C(O)(C(F)(F)F)C(F)(F)F` (stereo unspecified), the growth inhibition is 13.1% in assay [1]; 7% in assay [2]; 10.2% in assay [3]; -4.15% in assay [4]; -2.1% in assay [5]; 16.4% in assay [6].
As to `CO[C@@]12C[C@@H](C)[C@]34O[C@H]3C[C@]3(C)O[C@]43CC1=C(C)C(=O)O2`, the growth inhibition in assay [1] is 10.2%; in assay [2], 1.2%; in assay [3], 23.6%; in assay [4], 7.5%; in assay [5], 28.4%; in assay [6], -64%.
Regarding `CC(=O)NNc1nc(C)c(C(=O)NNC(=O)C(=O)Nc2c(Cl)cc([N+](=O)[O-])cc2Cl)s1`, the growth inhibition in assay [1] was 41.2%; in assay [2], 22.9%; in assay [3], 45.7%; in assay [4] it was 29%; in assay [5], 42.7%; in assay [6], 18.9%.
Turning to `O=C(O)CN1C(=O)/C(=C\c2ccc3ccccc3n2)SC1=S`, the growth inhibition in assay [1] was 1.9%; in assay [2], 18.9%; in assay [3], 2.85%; in assay [4] it was -14.1%; in assay [5] it was 0.4%; in assay [6], 20.6%.
For the compound `Cc1ccccc1NC(=O)c1ccccc1Cl`, the growth inhibition in assay [1] is -19.3%; in assay [2] it was -18.6%; in assay [3], -6.9%; in assay [4], -31.8%; in assay [5], -19.1%; in assay [6], -25.6%.
Regarding `O=CNC(NC=O)NC=O`, the growth inhibition in assay [1] is -3.4%; in assay [2], -2.2%; in assay [3], -2.15%; in assay [4] it was 15.2%; in assay [5], -4.3%; in assay [6], 0.95%.
Take `CC(=O)C1=CCC2[C@H]3CC=C4C[C@H](O)CC[C@@]4(C)C3CC[C@@]12C` (stereo partly specified): the growth inhibition is 21.2% in assay [1]; 55.2% in assay [2]; 49.8% in assay [3]; 17.9% in assay [4]; 58.6% in assay [5]; 37.7% in assay [6].
Take `CCOC(=O)CC[C@H](NC(=O)c1nc[nH]c1[N+](=O)[O-])C(=O)OCC`: the growth inhibition is -17.8% in assay [1]; -36% in assay [2]; -44.4% in assay [3]; 8.9% in assay [4]; -7.35% in assay [5]; -34.4% in assay [6].
For the compound `O=C1c2ccccc2CCC12OC2c1ccccn1` (stereo unspecified), the growth inhibition is 67.8% in assay [1]; 78.5% (active) in assay [2]; 55% in assay [3]; -6% in assay [4]; 89.9% (active) in assay [5]; 84.2% (active) in assay [6].
For the compound `CCCCOCCOC(=O)C(C)O` (stereo unspecified), the growth inhibition in assay [1] is 18.9%; in assay [2], 13.7%; in assay [3], 11.9%; in assay [4], 6.6%; in assay [5], -1%; in assay [6], 6.4%.
Turning to `C=CCCC(=O)CC(=O)OCC`, the growth inhibition is -25.1% in assay [1]; -22.7% in assay [2]; -10.7% in assay [3]; 10.3% in assay [4]; -8% in assay [5]; 6.15% in assay [6].
Regarding `OCC1C2C=CC1CC2` (stereo unspecified), the growth inhibition in assay [1] is -1.4%; in assay [2], -1.8%; in assay [3] it was 15.2%; in assay [4] it was -0.85%; in assay [5], 11.7%; in assay [6] it was -2.7%.
As to `C(=Nc1ccc2c(c1)Cc1ccccc1-2)c1ccccn1`, the growth inhibition in assay [1] was 61.8%; in assay [2] it was -35.5%; in assay [3], 24.3%; in assay [4], 16.9%; in assay [5], -22.8%; in assay [6] it was 49.4%.
`Nc1ccc2c(c1)CC1CC(=O)NN=C21` (stereo unspecified): the growth inhibition in assay [1] is 29.5%; in assay [2] it was 9.95%; in assay [3], 9.4%; in assay [4], 3.35%; in assay [5], -3.15%; in assay [6], -22.2%.
In the case of `CC1(C)[C@@H]2CC[C@]1(C)[C@H](OC(=O)/C=C/c1ccccc1)C2`, the growth inhibition in assay [1] was 1.9%; in assay [2], -39.8%; in assay [3], -11.4%; in assay [4] it was 8.5%; in assay [5], -16%; in assay [6], -1.5%.
`O=C(Nc1cc(Cl)ccc1Cl)c1ccc(Cl)cc1`: the growth inhibition was -1.3% in assay [1]; -14.5% in assay [2]; 4.45% in assay [3]; -44% in assay [4]; -9.7% in assay [5]; -12.7% in assay [6].
`CNS(=O)(=O)c1ccc(N)cc1`: the growth inhibition in assay [1] is -2.9%; in assay [2], -5.6%; in assay [3], 2.8%; in assay [4] it was -27.2%; in assay [5], 3.15%; in assay [6], 2.9%.
Turning to `CC(C)=CCCC(C)C=O` (stereo unspecified), the growth inhibition in assay [1] is -11.6%; in assay [2], -41.2%; in assay [3] it was -19.4%; in assay [4], 4%; in assay [5] it was -20.1%; in assay [6], 1.3%.
As to `O=[N+]([O-])c1ccc(N/N=C/c2ccccc2Cl)c([N+](=O)[O-])c1`, the growth inhibition in assay [1] is 15.3%; in assay [2], -9.55%; in assay [3] it was -1.15%; in assay [4], -22.4%; in assay [5] it was 9.75%; in assay [6], 27.3%.
Regarding `O=C(O)c1cc(O)c(C(=O)O)cc1O`, the growth inhibition in assay [1] is -3.2%; in assay [2], -9.15%; in assay [3], -18.6%; in assay [4] it was -15.2%; in assay [5], -3.25%; in assay [6], 0.3%.
Regarding `COc1ccc(C(c2cc(OC)c(OC)c(OC)c2)N2C(=O)CCC2C(=O)O)cc1` (stereo unspecified), the growth inhibition in assay [1] was -21.6%; in assay [2], -13.6%; in assay [3] it was -16.6%; in assay [4] it was -11.8%; in assay [5], -4.15%; in assay [6], -8.3%.

Source of the values: PubChem BioAssay (NCI).
